The list is not random: actives were taken first. Their share in the collection is about 4.6%.
V-ATPase pH – alters yeast V-ATPase proton transport; response, % at 10 µM; AID 504577; S. cerevisiae, pHLuorin cytosolic pH fluorescence; actives 0.37% (n = 350,000); in the data active = response mostly above about 7.3%, no sharp cut-off; inactive = mostly below about 5.4%; note: actives read high
PfHsp90 yeast 2 – growth inhibition of yeast expressing Plasmodium Hsp90; S. cerevisiae expressing PfHsp90, BacTiter-Glo ATP, 48 h; yeast lacking PDR1 and PDR3 efflux regulators; inhibition, % at 9.4 µM; actives 0.32% (n = 310,000);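 active = every replicate shows inhibition above about 80%, whatever the replicate mean, limit read from the data; inconclusive = mean inhibition reaches the set limit but some replicate falls short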;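 note: 0% = DMSO neutral controls and 100% = 20 µM radicicol positive controls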
tim23-1 inh – inhibits growth of tim23-1 mutant yeast; S. cerevisiae tim23-1 growth, BacTiter-Glo luminescence, 24 h; inhibition, % at 20 µM; actives 1.3% (n = 330,000);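 active = growth inhibition of the mutant yeast at or above 50%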;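 note: temperature-sensitive mutant grown at 25 °C; plate controls were DMSO-treated mutant yeast for no effect and medium wells lacking yeast for full effect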
TIM10 inh – inhibits growth of TIM10 yeast strain; S. cerevisiae TIM10 strain growth, BacTiter-Glo luminescence, 24 h; inhibition, % at 10 µM; actives 1.4% (n = 330,000); AID 463195;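 active = inhibition of 40% or more at the single tested concentration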;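 note: wild-type TIM10 isogenic control strain grown at permissive 25 °C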
SKKanGAS inh – inhibitors of SKKanGAS S. pyogenes growth in kanamycin (SK-promoter or general growth effect); actives 1.3% (n = 300,000); inhibition, % at 7.5 µM; BacTiter-Glo, 6 h;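 active = mean replicate score, as percent of positive control median, at least 50; inconclusive = mean below 50 but one replicate at or above 50; inactive = mean and every replicate below 50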;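 note: strain carries kanamycin resistance gene driven by streptokinase promoter and grows in 40 µg/ml kanamycin; loss of luminescence reflects streptokinase promoter inhibition or plain growth inhibition; 0% = median of DMSO wells and 100% = positive control at its reference dose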
tim10-1 inh – tim10-1 yeast growth inhibition | S. cerevisiae tim10-1 ts strain growth, BacTiter-Glo, 24 h | inhibition, % at 20 µM | actives 2.2% (n = 330,000) | AID 463190;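 active = inhibition of at least 40%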;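 note: mutant grown at 25 °C; 0% = DMSO wells with yeast and 100% = wells holding no yeast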
tim10-1 confirm – confirmation of tim10-1 mutant yeast growth inhibitors | AID 463213 | shares compounds with tim10-1 inh | inhibition, % at 20 µM | S. cerevisiae tim10-1 ts strain growth, BacTiter-Glo, 24 h | actives 56% (n = 7,400);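 active = inhibition of yeast growth at or above a set limit in either of two repeat tests at 20 µM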;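 note: tim10-1 mutant grown at permissive 25 °C to find synthetic lethal compounds; 0% = DMSO yeast wells and 100% = medium wells without yeast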
Starred values were filed as active, the others as inactive; ? = inconclusive; · = no result given.

SMILES	V-ATPase pH	PfHsp90 yeast 2	tim23-1 inh	TIM10 inh	SKKanGAS inh	tim10-1 inh	tim10-1 confirm
Cc1ccc(NC(=S)NNC(=O)c2ccccc2OC(F)F)cc1	-3	-4	17	29	-1	40*	39*
O=C(/C=C/c1cccs1)NC(=S)Nc1ccccc1	-7	·	-11	30	5	29	·
CCCc1cc(C(=O)N2CCCC(C(=O)c3cc(C)c(OC)c(C)c3)C2)n(C)n1 (stereo not drawn)	0	5	15	21	-4	11	·
O=c1[nH]c2ccccc2c(O)c1-c1cc2ccccc2oc1=O	·	·	4	-5	-9	-34	·
COc1ccc(C(=O)OC(C)C(=O)NCC2CCCCC2)cc1S(=O)(=O)N1CCOCC1 (stereo not drawn)	-3	5	3	3	·	-4	·
COc1ccccc1N1CCN(C(=O)CCCN2C(=O)c3cccc4cccc(c34)C2=O)CC1	-1	-19	31	28	2	45*	27
CC(C)COc1ccc(C(=O)CCN2CCCCC2)cc1	3	7	18	-10	-5	54*	-8
O=C1/C(=C/c2ccccc2F)SC(=S)N1CC(=O)N1CCCCC1c1cccnc1 (stereo not drawn)	0	-29	36	24	2	45*	16
CCCn1c(Nc2cccc(OC)c2)nc2ccccc21	1	1	9	12	1	5	·
COc1ccc(S(=O)(=O)N2CN(Cc3ccco3)c3nc4ccccc4nc32)cc1	0	-14	27	20	23	47*	27
Cc1ccccc1OCc1n[nH]c(=S)n1Cc1ccccc1	1	-41	36	24	-15	47*	22
Cc1csc(N=Cc2ccc([N+](=O)[O-])o2)n1	-1	·	·	·	·	·	·
COc1ccc(-c2cc(-c3ccco3)[nH]c(=O)c2C#N)cc1OC	1	-44	8	15	-1	10	·
N/C(=N\OC(=O)CCC1CCCC1)c1ccc([N+](=O)[O-])cc1	1	-68	30	18	0	61*	58*
COC(=O)c1nn(-c2ccc(OC)cc2)ccc1=O	-1	-6	7	10	-1	24	·
ON=Cc1ccnc2ccccc12	2	·	·	·	·	·	·
CC1(c2nnc(Cc3ccccc3)o2)CC(c2cccc([N+](=O)[O-])c2)=NO1 (stereo not drawn)	-1	6	13	5	-4	1	·
CCn1nc(C)c(C(=O)Nc2cc(Oc3ccc(Cl)cc3)cc([N+](=O)[O-])c2)c1C	-1	·	44	40	22	49*	36*
C[C@@H]1CC=C[C@H]2[C@H]1C(=O)N(Cc1ccccc1)[C@H]2c1ccoc1	-1	·	5	-2	9	50*	34*
COc1ccc(CN2CCN(c3cccc(C)c3C)CC2)cc1OC	-1	-2	8	-1	0	11	·
Cc1cc(Cl)c2oc(C(=O)N(C)C3CCOC3)c(C)c2c1 (stereo not drawn)	-2	2	40	-10	-6	41*	-10
O=C(c1csc2c1CCCC2)N1CCN(c2cccc(C(F)(F)F)c2)CC1	1	·	33	30	14	56*	33*
Cc1cccc(N2CCN(C(=O)C3CCC(=O)N(Cc4ccccc4F)C3)CC2)c1C (stereo not drawn)	-5	-17	19	0	-8	18	·
CCOC(=O)c1c(Nc2ccccc2)sc(/C=C2\C=Nc3ccccc32)c1O	1	19	-5	2	-2	9	·
Cc1ccc2c(c1)c(N=O)c(O)n2Cc1ccc(Cl)cc1	3	3	28	30	43	49*	36*
SMILES	V-ATPase pH	PfHsp90 yeast 2	tim23-1 inh	TIM10 inh	SKKanGAS inh	tim10-1 inh	tim10-1 confirm
CC(C)CC(=O)/C(=C/c1ccc(N(C)C)cc1)n1cncn1	2	15	34	24	-6	24	·
O=C(NCCc1cccnc1)c1cc(COc2ccc(F)cc2Cl)on1	6	12	29	3	-15	45*	18
COc1ccc(-n2nnnc2-c2cccc(OC)c2)cc1	3	-4	1	-7	0	44*	13
Cc1cc(SCC(=O)N/N=C/c2ccc(O)c(O)c2)nc2ccccc12	-3	-4	11	-10	-1	-2	·
Cc1ccc(C)n1-n1c(C)nc2sc(-c3ccccc3)cc2c1=O	-7	-4	13	-7	6	-1	·
Cc1cccc(C2=NN(c3ccccc3)[C@@H](C(=O)N3CCOC3=O)[C@@H]2c2ccccc2)c1	4	-22	34	2	·	18	·
Nc1nn2c(-c3ccccc3)cc(=O)[nH]c2c1N=Nc1ccc(O)cc1	0	2	5	4	20	41*	16
COc1ccc(NC(=O)CC2C(=O)N(c3cccc(C)c3)C(=O)N2C2CCCCC2)cc1 (stereo not drawn)	0	·	23	11	-1	40	23
Cc1[nH]n(-c2ccccc2)c(=O)c1C(c1ccccc1[N+](=O)[O-])C(C#N)C#N (stereo not drawn)	0	-10	43	31	14	44*	33*
O=C(COC(=O)/C=C/c1ccc(F)cc1)Nc1nnc(-c2ccccc2)o1	0	-44	-13	-22	·	-27	·
COc1ccc(Nc2nc(S(=O)(=O)c3ccc(C)cc3)c(Cl)s2)cc1	2	-19	30	17	5	42*	30
COc1ccccc1NC(=S)NCCc1ccc(F)cc1	1	9	7	29	4	48*	19
Cc1cc(C)n(-c2nc(Nc3ccccc3)nc(-n3nc(C)cc3C)n2)n1	-2	-22	-13	-4	40	8	·
N/C(=N\OC(=O)c1ccc(Br)cc1)c1ccncc1	3	0	29	37	-21	53*	43*
CC(C)c1cccc(C(C)C)c1NC(=O)CNCc1ccccc1F	1	-18	13	27	-10	47*	22
CN(C)c1ccc(/C=c2/sc3n(c2=O)NC2(c4ccccc4)N(C)C(=O)N(C)C2(c2ccccc2)N=3)cc1 (stereo not drawn)	·	·	22	-9	15	7	·
O=C(Nc1ccc(N2CCN(C(=O)c3ccccc3)CC2)c(Cl)c1)c1ccc(Br)o1	-1	·	43	33	8	48*	39*
CCOC(=O)C1(NC(=O)C2(N3C(=O)c4ccccc4C3=O)CCCC2)CCCC1	-4	·	·	·	·	·	·
Cc1ccccc1C(=O)Oc1cc(N)n(S(=O)(=O)c2ccccc2)n1	5	-7	22	31	2	48*	27
CC(C)n1nc(C(=O)Nc2cccc(S(=O)(=O)N3CCOCC3)c2)c2ccccc2c1=O	-2	-15	18	9	·	12	·
N#Cc1ccsc1NC(=O)COC(=O)C1=NNC(=O)CC1	-1	6	-10	-1	·	-10	·
